CYP2C9 inhib = human CYP2C9 inhibition; P11712; CYP2C9 Supersomes, luciferin-H conversion, luminescence; inhibition, % at 5 µM; 20% of 96,000 active; AID 777;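 active means blocking of liver enzyme CYP2C9 beyond about 50% at 5 µM, limit read from the data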
CYP2C9 activ = activators of human CYP2C9. activation factor at 5 µM. AID 1024. 1.4% of 96,000 active. P11712. recombinant CYP2C9, luciferin-H conversion, luminescence; active compounds read high; factor 1 = untreated enzyme, 0 = blocked;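 active means activation factor of 2 or more for CYP2C9 at a 5 µM dose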;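 further: 0 = sulfaphenazole-blocked wells and 1 = vehicle-only wells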
PostGolgi ctrl = inhibits growth of the yeast control strain | efflux-deficient yeast background strain, growth absorbance A615, 16 h | inhibition, % at 10 µM | 5% of 98,000 active
CYP2C19 inhib = human CYP2C19 inhibition; P33261; CYP2C19 Supersomes, luciferin-H EGE luminescence, 30 min; inhibition, % at 5 µM; 21% of 96,000 active; AID 778;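 active means CYP2C19 inhibition above a set limit at 5 µM in the primary screen, cut at about 50% in these data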;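 further: plate controls were negative control wells for no effect and 2.5 mM tranylcypromine positive control for full effect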
Target sequence (P33261 whole entry, looked up): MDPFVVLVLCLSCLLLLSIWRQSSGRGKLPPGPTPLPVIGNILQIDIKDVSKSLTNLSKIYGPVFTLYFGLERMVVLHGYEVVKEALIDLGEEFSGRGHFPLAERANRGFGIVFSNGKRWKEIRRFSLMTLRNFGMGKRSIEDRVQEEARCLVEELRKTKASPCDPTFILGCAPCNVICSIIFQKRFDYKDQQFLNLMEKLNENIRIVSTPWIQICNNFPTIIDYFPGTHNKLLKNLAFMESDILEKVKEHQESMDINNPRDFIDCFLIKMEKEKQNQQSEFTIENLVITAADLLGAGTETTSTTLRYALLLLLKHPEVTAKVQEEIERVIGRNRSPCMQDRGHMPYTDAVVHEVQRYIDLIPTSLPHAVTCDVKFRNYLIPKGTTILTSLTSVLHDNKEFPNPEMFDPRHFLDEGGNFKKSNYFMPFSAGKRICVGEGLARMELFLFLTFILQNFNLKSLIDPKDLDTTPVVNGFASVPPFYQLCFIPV
PostGolgi yeast = growth inhibition of a yeast mutant, post-Golgi transport screen; post-Golgi transport phenotypic cell assay; inhibition, % at 10 µM; 0.9% of 98,000 active;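 further: yeast cells grown in 1536-well plates; yeast grown about 18 h at 30C before absorbance read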
CYP2C19 act = activators of human cytochrome P450 2C19. P33261. 96,000 tested, under 10 active. recombinant CYP2C19, luciferin-H EGE luminescence; active compounds read high; 0 = fully inhibited enzyme, 1 = untreated enzyme. activation factor at 5 µM;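 active means activation factor of at least 2 at 5 µM in the primary screen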;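 further: 0 = wells with 2.5 mM tranylcypromine and 1 = vehicle-only wells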
* hit, by the source's call; · = no result given. The list is not random: actives were taken first. Their share in the collection is about 32%. Unless noted, no stated cut-off is given here; in the data, active means inhibition above about 30%; inactive means the rest.

SMILES	CYP2C9 inhib	CYP2C9 activ	PostGolgi ctrl	CYP2C19 inhib	PostGolgi yeast	CYP2C19 act
CCN1CCCC1CN(Cc1cc2c(C)cc(C)cc2[nH]c1=O)C(=O)NC1CCCCC1 (stereo unspecified)	16	0.8	3	15	-5	0.8
COc1cc(C2C(C(=O)c3ccc(C)o3)=C(O)C(=O)N2c2cc(C)on2)cc(Br)c1O (stereo unspecified)	66*	0.3	-8	-4	9	1
COCc1cc(C)nc(NCCc2ccccc2)c1C#N	4	1	10	52*	-8	0.5
Cc1ccc(C2NC(=O)NC3=C2CCc2ccccc23)cc1 (stereo unspecified)	33	0.7	7	95*	16	0.1
COC(=O)c1ccc(OC)c(CSc2nnc(-c3ccc(C(C)(C)C)cc3)o2)c1	84*	0.2	12	90*	9	0.1
Cc1ccc2c(c1)c1c(n2CC(O)Cn2nc(C)c(Br)c2C)CCCC1 (stereo unspecified)	72*	0.3	20	64*	0	0.4
CCC(Sc1nc(N)cc(N)n1)C(=O)O (stereo unspecified)	-7	1.1	5	-9	-5	1.1
CC(=O)OCCOc1nc(N(C)C)nc(N(C)C)n1	-12	1.1	1	5	6	0.9
O=C(Oc1ccc2ccc(=O)oc2c1)N1CCOCC1	-15	1.2	10	-9	5	1.1
COc1ccc(CN2CC(C(=O)N3CCOCC3)CC2=O)cc1 (stereo unspecified)	1	1	-6	13	1	0.9
CCCC(=O)Nc1ccccc1NC(=O)CN(C)S(=O)(=O)c1ccc(C)cc1	49	0.5	13	10	-3	0.9
Cc1ccc(S(=O)(=O)Nc2cc(C(=O)Nc3cc(C)cc(C)c3)ccc2Cl)cc1	80*	0.2	37*	57*	-1	0.4
C1CNCCOCCNCCN1	-4	1	10	-2	3	1
CCOC(=O)CCCNC(=O)COC(=O)CCC(=O)c1ccc(F)cc1	12	0.9	3	7	0	0.9
CCOC(=O)c1c(C)nc2ccccn12	1	1	6	8	0	0.9
Cc1cc(N2CCCCC2)n2ncc(-c3ccccc3)c2n1	-46	1.5	4	-10	18	1.1
C/C(=N\N=C(/N)SC1CC(=O)N(c2ccccc2)C1=O)c1cccs1 (stereo unspecified)	56*	0.4	3	29	7	0.7
COc1ccc(-c2noc(CN(C(=O)c3ccc(OC(C)=O)cc3)C(C)C)n2)cc1OC	47	0.5	1	32	11	0.7
Cc1ccc(N(C(C)C(=O)Nc2ccccc2C(=O)N2CCOCC2)S(C)(=O)=O)cc1C (stereo unspecified)	17	0.8	4	20	-3	0.8
O=C(CSc1nc(SCC(=O)NCc2ccccc2)n(-c2ccccc2)n1)NCc1ccccc1	83*	0.2	-2	66*	-2	0.3
CC1CCN(Cc2ccc(NC(=O)C3CCN(c4nnc(-n5cccc5)s4)CC3)cc2)CC1	46	0.5	7	56*	-5	0.4
COc1ccc(C(=O)NCC(=O)OCC(=O)c2ccc3c(c2)OCCO3)cc1	0	1	12	0	-4	1
CCOC(=O)c1ccc(NC(=O)CSc2nc(C)nc3c2c(=O)n(C)c(=O)n3C)cc1	3	1	18	2	0	1
Cc1ccccc1C(=O)N1CCCN(C(=O)c2ccccc2C)CC1	4	1	5	58*	10	0.4
Cc1ccc(C(=O)NNC(=S)NC(=O)COc2ccccc2)cc1	78*	0.2	24	32	27	0.7
SMILES	CYP2C9 inhib	CYP2C9 activ	PostGolgi ctrl	CYP2C19 inhib	PostGolgi yeast	CYP2C19 act
CC(C)(C)c1ccc(S(=O)(=O)NCCOCC(F)(F)C(F)F)cc1	-141	2.4*	16	97*	1	0
COC(C(=O)Nc1ccccc1F)c1ccccc1 (stereo unspecified)	-13	1.1	11	66*	7	0.3
CCOC(=O)C1=C(N)N2C(=O)C(C)SC2=C(C(=O)OC)C1c1cccc(OC)c1 (stereo unspecified)	24	0.8	1	21	5	0.8
COCCn1nnnc1CN(Cc1ccco1)Cc1cc2cc3c(cc2[nH]c1=O)OCO3	-4	1	7	10	-1	0.9
COc1cc([N+](=O)[O-])ccc1NC(=O)C[n+]1ccccc1C	8	0.9	13	5	4	0.9
CC(=O)c1cccc(-n2nnnc2SCC(=O)Nc2ccccc2N2CCCCC2)c1	87*	0.1	23	96*	4	0
CCOC(=O)c1sc2nc(C)n(CC(=O)NCC3CCCO3)c(=O)c2c1C (stereo unspecified)	21	0.8	11	9	17	0.9
O=C(C1CCN(S(=O)(=O)c2ccc3c(c2)OCCO3)CC1)N1CCc2ccccc21	-12	1.1	33*	8	-10	0.9
CCOC(=O)C1CCN(CC(=O)Nc2c(C(=O)OC)[nH]c3ccccc23)CC1	-47	1.5	7	73*	0	0.3
O=C1CCC2(C(=O)O)Sc3ccccc3N12 (stereo unspecified)	-34	1.3	3	-28	4	1.3
O=C(Nc1ccc(F)cc1)N(CCCN1CCOCC1)Cc1cc2cc3c(cc2[nH]c1=O)OCO3	·	·	2	·	8	·
CC(C)(C)n1nnnc1C(c1ccc(Cl)cc1)N1CCCc2ccccc21 (stereo unspecified)	76*	0.2	19	84*	-5	0.2
CCN1CCN(C(CNC(=O)c2ccc3c(c2)OCO3)c2cccnc2)CC1 (stereo unspecified)	3	1	29	-21	1	1.2
O/N=C1\CCCc2nnc3c(c21)CCCC3	-193	2.9*	1	1	-4	1
O=C(Nc1ccccc1Oc1ccccc1)c1cnccn1	11	0.9	13	24	2	0.8
O=C1C(NS(=O)(=O)c2cccs2)=C(N2CCN(c3ccccc3)CC2)C(=O)c2ccccc21	63*	0.4	57*	29	17	0.7
O=S(=O)(NCc1ccccn1)c1ccc2c(c1)OCCO2	-42	1.4	6	83*	-5	0.2
CCN(CCCNC(=O)c1[nH]c(C)c(C(C)=O)c1C)c1cccc(C)c1	50	0.5	-4	53*	-2	0.5
CCOC(=O)c1ccc2c(c1)N(CC(=O)N1CCCC1)C(=O)C(C)(C)O2	34	0.7	9	5	0	0.9
COc1cc(NC(=O)CCc2ccccc2)c(C(=O)O)cc1OC	18	0.8	7	1	4	1
COc1ccccc1NC(=O)C(=O)NCC1COc2ccccc2O1 (stereo unspecified)	-46	1.5	6	32	-2	0.7
O=C(COC(=O)c1cc(-c2ccco2)nc2ccccc12)NCc1ccc2c(c1)OCO2	·	·	18	·	2	·
CCOC(=O)C1=c2s/c(=C\c3cccnc3)c(=O)n2C(N)=C(C(=O)OC)C1c1cccnc1 (stereo unspecified)	88*	0.1	1	90*	6	0.1
O=c1[nH][nH]c(C(F)(F)F)c1C=NCc1ccc(Cl)cc1	18	0.8	9	58*	8	0.4
c1ccc(C(c2nnnn2Cc2cccs2)N2CCN(C3CCCC3)CC2)cc1 (stereo unspecified)	6	0.9	9	24	7	0.8
O=C(COc1cc(Cl)c(Cl)cc1Cl)Nc1ccncc1	100*	0	8	99*	1	0
CC(C)(C)c1ccc(C(=O)Nc2ccc(CC(=O)O)cc2)o1	-8	1.1	2	-3	-6	1
